# Reference: PubChem BioAssay AID1159580 (chemical genetic matrix, 2015)
# Hit rate of the full screen: of about 5,500 compounds, about 2,000 (36%) were called active. Not shown: some 18% with an inconclusive outcome. This is one part of the list. Values without a mark were called inactive. Rule as the data show it: active = normalized growth mostly below about 0.91 (no sharp cut-off); inconclusive = no clear call, values can overlap the other calls; inactive = mostly above about 0.92.
# Test: chemical genetic growth profiling, strain panel (AID 1159580);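 also: tested at 20 µM; growth read once vehicle control cultures reached saturation at 30 °C; 1 = growth at the plate median or of vehicle wells; lower values mean less growth of the strain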
# Conditions: growth OD
structure (smiles),measurement,setting,value
CC12CCCC(O)(C1)C1CC(C)(C)C1CC2 (configuration not stated),normalized growth,"S. cerevisiae deletion strains, locus YJR066W, strain TOR1, stronger effect = lower value",0.95
same,normalized growth,"S. cerevisiae deletion strains, locus YKL009W, strain mrt4, stronger effect = lower value",1.02
same,normalized growth,"S. cerevisiae deletion strains, locus YKL068W, stronger effect = lower value",1.01
same,normalized growth,"S. cerevisiae deletion strains, locus YKL085W, strain MDH1 (second series), stronger effect = lower value",0.998
same,normalized growth,"S. cerevisiae deletion strains, locus YKL085W, strain MDH1, stronger effect = lower value",0.998
same,normalized growth,"S. cerevisiae deletion strains, locus YKL160W, strain elf1, stronger effect = lower value",0.954
same,normalized growth,"S. cerevisiae deletion strains, locus YKR001C, strain vps1, stronger effect = lower value",1.02
same,normalized growth,"S. cerevisiae deletion strains, locus YKR026C, strain gcn3, stronger effect = lower value",0.999
same,normalized growth,"S. cerevisiae deletion strains, locus YKR091W, strain srl3, stronger effect = lower value",0.991
same,normalized growth,"S. cerevisiae deletion strains, locus YLL001W, strain dnm1, stronger effect = lower value",0.925
same,normalized growth,"S. cerevisiae deletion strains, locus YLL026W, stronger effect = lower value",0.982
same,normalized growth,"S. cerevisiae deletion strains, locus YLL041C, strain sdh2, stronger effect = lower value",0.982
same,normalized growth,"S. cerevisiae deletion strains, locus YLR027C, strain aat2, stronger effect = lower value",0.948
same,normalized growth,"S. cerevisiae deletion strains, locus YLR039C, strain RIC1, stronger effect = lower value",0.972
same,normalized growth,"S. cerevisiae deletion strains, locus YLR058C, strain SHM2, stronger effect = lower value",1.01
same,normalized growth,"S. cerevisiae deletion strains, locus YLR102C, strain apc9, stronger effect = lower value",1.01
same,normalized growth,"S. cerevisiae deletion strains, locus YLR113W, strain HOG1, stronger effect = lower value",0.939
same,normalized growth,"S. cerevisiae deletion strains, locus YLR221C, strain rsa3, stronger effect = lower value",0.983
same,normalized growth,"S. cerevisiae deletion strains, locus YLR258W, strain gsy2, stronger effect = lower value",0.961
same,normalized growth,"S. cerevisiae deletion strains, locus YLR262C, strain YPT6 (second series), stronger effect = lower value",0.878
same,normalized growth,"S. cerevisiae deletion strains, locus YLR262C, strain YPT6, stronger effect = lower value",1.01
same,normalized growth,"S. cerevisiae deletion strains, locus YLR268W, strain sec22, stronger effect = lower value",0.992
same,normalized growth,"S. cerevisiae deletion strains, locus YLR320W, strain mms22, stronger effect = lower value",0.937
same,normalized growth,"S. cerevisiae deletion strains, locus YLR342W, strain FKS1, stronger effect = lower value",0.918
same,normalized growth,"S. cerevisiae deletion strains, locus YLR357W, strain rsc2, stronger effect = lower value",0.984
same,normalized growth,"S. cerevisiae deletion strains, locus YLR370C, strain arc18, stronger effect = lower value",0.981
same,normalized growth,"S. cerevisiae deletion strains, locus YLR371W, strain rom2, stronger effect = lower value",1.01
same,normalized growth,"S. cerevisiae deletion strains, locus YLR384C, strain iki3, stronger effect = lower value",1.01
same,normalized growth,"S. cerevisiae deletion strains, locus YLR418C, strain cdc73, stronger effect = lower value",1.1
same,normalized growth,"S. cerevisiae deletion strains, locus YML016C, strain PPZ1, stronger effect = lower value",1.01
same,normalized growth,"S. cerevisiae deletion strains, locus YML032C, strain rad52, stronger effect = lower value",1.02
same,normalized growth,"S. cerevisiae deletion strains, locus YML120C, strain ndi1, stronger effect = lower value",1
same,normalized growth,"S. cerevisiae deletion strains, locus YML124C, strain tub3, stronger effect = lower value",1.01
same,normalized growth,"S. cerevisiae deletion strains, locus YMR058W, strain fet3, stronger effect = lower value",0.985
same,normalized growth,"S. cerevisiae deletion strains, locus YMR078C, strain ctf18, stronger effect = lower value",1.02
same,normalized growth,"S. cerevisiae deletion strains, locus YMR125W, strain sto1, stronger effect = lower value",0.974
same,normalized growth,"S. cerevisiae deletion strains, locus YMR129W, stronger effect = lower value",1.01
same,normalized growth,"S. cerevisiae deletion strains, locus YMR205C, strain PFK2, stronger effect = lower value",0.861 (active)
same,normalized growth,"S. cerevisiae deletion strains, locus YMR223W, strain ubp8, stronger effect = lower value",1.02
same,normalized growth,"S. cerevisiae deletion strains, locus YMR231W, strain pep5, stronger effect = lower value",0.996
same,normalized growth,"S. cerevisiae deletion strains, locus YMR263W, strain SAP30, stronger effect = lower value",1.01
same,normalized growth,"S. cerevisiae deletion strains, locus YMR307W, strain GAS1, stronger effect = lower value",0.968
same,normalized growth,"S. cerevisiae deletion strains, locus YNL067W, strain RPL9B, stronger effect = lower value",1.02
same,normalized growth,"S. cerevisiae deletion strains, locus YNL071W, strain lat1, stronger effect = lower value",0.859 (active)
same,normalized growth,"S. cerevisiae deletion strains, locus YNL153C, strain GIM3, stronger effect = lower value",1.02
same,normalized growth,"S. cerevisiae deletion strains, locus YNL183C, strain NPR1, stronger effect = lower value",0.953
same,normalized growth,"S. cerevisiae deletion strains, locus YNL209W, strain ssb2, stronger effect = lower value",1
same,normalized growth,"S. cerevisiae deletion strains, locus YNL233W, strain BNI4, stronger effect = lower value",1.02
same,normalized growth,"S. cerevisiae deletion strains, locus YNL248C, strain rpa49, stronger effect = lower value",1.01
same,normalized growth,"S. cerevisiae deletion strains, locus YNL250W, strain rad50, stronger effect = lower value",1.04
same,normalized growth,"S. cerevisiae deletion strains, locus YNL271C, strain bni1, stronger effect = lower value",0.998
same,normalized growth,"S. cerevisiae deletion strains, locus YNL298W, strain CLA4, stronger effect = lower value",0.993
same,normalized growth,"S. cerevisiae deletion strains, locus YNL307C, strain MCK1, stronger effect = lower value",1.02
same,normalized growth,"S. cerevisiae deletion strains, locus YNL322C, strain KRE1 (second series), stronger effect = lower value",0.974
same,normalized growth,"S. cerevisiae deletion strains, locus YNL322C, strain KRE1, stronger effect = lower value",1.01
same,normalized growth,"S. cerevisiae deletion strains, locus YNR049C, strain mso1, stronger effect = lower value",1
same,normalized growth,"S. cerevisiae deletion strains, locus YNR052C, strain pop2, stronger effect = lower value",1.03
same,normalized growth,"S. cerevisiae deletion strains, locus YOL012C, strain htz1",1.39
same,normalized growth,"S. cerevisiae deletion strains, locus YOL147C, strain pex11, stronger effect = lower value",0.997
same,normalized growth,"S. cerevisiae deletion strains, locus YOR001W, strain rrp6, stronger effect = lower value",1.05
same,normalized growth,"S. cerevisiae deletion strains, locus YOR061W, strain CKA2, stronger effect = lower value",1
same,normalized growth,"S. cerevisiae deletion strains, locus YOR069W, strain VPS5, stronger effect = lower value",1.01
same,normalized growth,"S. cerevisiae deletion strains, locus YOR070C, strain gyp1, stronger effect = lower value",0.975
same,normalized growth,"S. cerevisiae deletion strains, locus YOR080W, strain dia2, stronger effect = lower value",1.01
same,normalized growth,"S. cerevisiae deletion strains, locus YOR083W, strain WHI5, stronger effect = lower value",0.956
same,normalized growth,"S. cerevisiae deletion strains, locus YOR106W, strain vam3, stronger effect = lower value",0.986
same,normalized growth,"S. cerevisiae deletion strains, locus YOR136W, strain idh2, stronger effect = lower value",1.01
same,normalized growth,"S. cerevisiae deletion strains, locus YOR144C, strain elg1, stronger effect = lower value",1
same,normalized growth,"S. cerevisiae deletion strains, locus YOR184W, strain ser1, stronger effect = lower value",0.978
same,normalized growth,"S. cerevisiae deletion strains, locus YOR231W, strain MKK1, stronger effect = lower value",0.973
same,normalized growth,"S. cerevisiae deletion strains, locus YOR265W, strain rbl2, stronger effect = lower value",0.999
same,normalized growth,"S. cerevisiae deletion strains, locus YOR270C, strain vph1, stronger effect = lower value",0.709 (active)
same,normalized growth,"S. cerevisiae deletion strains, locus YOR290C, strain snf2, stronger effect = lower value",0.954
same,normalized growth,"S. cerevisiae deletion strains, locus YOR316C, strain cot1, stronger effect = lower value",1.01
same,normalized growth,"S. cerevisiae deletion strains, locus YPL051W, strain arl3, stronger effect = lower value",0.939
same,normalized growth,"S. cerevisiae deletion strains, locus YPL055C, strain LGE1, stronger effect = lower value",1.01
same,normalized growth,"S. cerevisiae deletion strains, locus YPL078C, strain atp4, stronger effect = lower value",0.941
same,normalized growth,"S. cerevisiae deletion strains, locus YPL106C, strain sse1, stronger effect = lower value",0.892
same,normalized growth,"S. cerevisiae deletion strains, locus YPL240C, strain hsp82, stronger effect = lower value",0.991
same,normalized growth,"S. cerevisiae deletion strains, locus YPL241C, strain CIN2, stronger effect = lower value",0.999
same,normalized growth,"S. cerevisiae deletion strains, locus YPL256C, strain CLN2, stronger effect = lower value",0.958
same,normalized growth,"S. cerevisiae deletion strains, locus YPR119W, strain clb2, stronger effect = lower value",1.02
same,normalized growth,"S. cerevisiae deletion strains, locus YPR141C, strain kar3, stronger effect = lower value",1
same,normalized growth,"S. cerevisiae deletion strains, locus YPR163C, strain tif3, stronger effect = lower value",1.02
same,normalized growth,"S. cerevisiae deletion strains, locus YPR167C, strain met16, stronger effect = lower value",1.01
same,normalized growth,"S. cerevisiae deletion strains, strain wtn01, stronger effect = lower value",1.01
same,normalized growth,"S. cerevisiae strains, strain wild type, stronger effect = lower value",1.01
